# Assay outcomes: PubChem, National Center for Advancing Translational Sciences (NCATS)
# AmpC detergent = inhibitors of E. coli AmpC beta-lactamase with detergent. P00811. AmpC hydrolysis of nitrocefin, absorbance 480 nm, 0.01% Triton. Potency, µM (highest dose often 114 µM), for inactives: at the top dose activity change, negative = inhibition, usual class: inhibitors. hit rate 0.041% among 370,000;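 further: potency means the concentration at half of the fitted maximal effect; 0% = no-compound wells and -100% = no-enzyme wells; nearly all actives have a fitted effect of over 25% in size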
# Target sequence (P00811 whole entry, looked up): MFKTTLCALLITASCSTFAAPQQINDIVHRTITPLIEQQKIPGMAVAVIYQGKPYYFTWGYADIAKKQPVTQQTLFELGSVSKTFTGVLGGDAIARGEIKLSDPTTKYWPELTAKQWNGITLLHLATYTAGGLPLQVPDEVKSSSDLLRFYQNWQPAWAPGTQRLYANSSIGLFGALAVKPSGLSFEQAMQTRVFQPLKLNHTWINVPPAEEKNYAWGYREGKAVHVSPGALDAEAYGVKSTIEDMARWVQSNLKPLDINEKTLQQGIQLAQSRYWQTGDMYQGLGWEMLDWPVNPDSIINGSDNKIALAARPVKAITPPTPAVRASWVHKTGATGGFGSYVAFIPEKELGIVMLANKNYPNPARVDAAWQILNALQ
#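 20 mM phosphate pH 7.0 + 0.01% (detergent screen) or 0.0001% Triton X-100; 5.3 nM AmpC reagent; cpd preinc 15 min RT; nitrocefin (800 uM stock) to start; A480 q20 s × 4 min; Activity was normalised to no-enzyme and no-compound control wells.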
# AmpC no deterg = blocks E. coli AmpC beta-lactamase in detergent-free assay. P00811. AmpC nitrocefin hydrolysis, absorbance 480 nm, 0.0001% Triton. Potency, µM (top dose mostly 57.1 µM), without a hit: at the top dose activity change, negative = inhibition, actives largely listed as inhibitors. hit rate 0.52% among 330,000. AID 485341;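 further: potency means the concentration at half of the fitted maximal effect; plate controls were no compound for no effect and no enzyme for full effect; nearly all actives have a fitted effect of over 20% in size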
#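 AmpC (5.3 nM in the dispensed reagent) in 20 mM phosphate pH 7.0 with 0.01% (detergent screen) or 0.0001% Triton X-100 was preincubated with compounds for 15 min at room temperature. Nitrocefin was then added from an 800 uM solution, and hydrolysis was followed at 480 nm.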
# HCMV inh = human cytomegalovirus inhibition; HFF cells, HCMV-luciferase reporter, 72 h; hits give low values; activity change, negative = inhibition, % at 57.5 µM; hit rate 4.5% among 410,000; AID 1259415; in the data active means activity change below about -60%; inconclusive means no clear call, values can overlap the other calls; inactive means above about -39%
#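 Inhibition of viral replication was scored as loss of reporter luminescence in HFFs infected with HCMV-luciferase (MOI 1 PFU/cell) for 72 h; compounds tested at 2 doses, normalized to buffer and Salinomycin controls.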
# HCV inhibitor = blocks hepatitis C virus | Huh7.5.1 HCVcc-Cre infection, luciferase reporter, 44 h | Potency, µM (titrated, usually from 41.8 µM), for the others: top-dose activity change, negative = inhibition, hits mostly inhibitors | hit rate 3.4% among 340,000; further: potency means the concentration at half of the fitted maximal effect
#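 Whole-lifecycle infectious HCVcc-Cre system; cells 1,000/well, compound then virus (~0.5 moi) added 4 h after plating, 44 h culture. Luciferase read 15 sec following 15 min substrate incubation, room temp.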
# FMDV inh = antivirals against foot and mouth disease virus; FMDV antiviral cell-based qHTS; Potency, µM (highest dose often 57.9 µM), for inactives: at the top dose activity change, negative = inhibition, actives largely listed as inhibitors; hit rate 1.2% among 410,000; calls by dose curve; tested in HEK293T cells; further: read-out not given here; potency means the concentration at half of the fitted maximal effect; nearly all actives have a fitted effect of over 45% in size
# The depositor's hits bear a star; ? = inconclusive; nt = no result shown; [ ] = remark or other dose. The list is not random: actives were taken first. Their share in the collection is about 7.3%. Unless noted, the call rests on the fitted dose curve; in most records, active means well fitted curve in the direction sought with a large enough effect; inconclusive means small, poorly fitted or top-dose-only effect, or another doubt; inactive means no such curve, though single readings can be large; an effect the other way counts as inactive or inconclusive. Unless noted, on the % scale 0 is the no-effect control and ±100 the full control effect.
SMILES,AmpC detergent,AmpC no deterg,HCMV inh,HCV inhibitor,FMDV inh
CCOC(=O)CC(=O)CSc1ccc2nnc(-c3ccccc3)n2n1,2%,0.16µM*,-28,-8%,7%
COc1ccccc1/C=C/CN1CCC(n2nccc2NC(=O)CCc2ccccc2)CC1,3%,109%,?,3.5µM*,?
C=Cn1cc[n+](CC(=O)c2ccc(Br)cc2)c1,0%,-1%,4,12%,9%
N=c1c2c(-c3ccccc3)c(-c3ccccc3)n(Cc3ccccc3)c2ncn1CCO,2%,135%,?,?,?
Cc1ccc(-n2c(SCC(=O)N3CC(=O)Nc4ccccc43)nc3ccccc3c2=O)cc1C,-3%,3%,-80*,?,?
Cc1cccc(N(CC(=O)Nc2ccccc2-c2ccccc2)S(=O)(=O)c2ccccc2)c1C,1%,-23%,-61*,?,-25%
COc1ccc(Nc2nc(-c3cccc(OC)c3O)nc3ccccc23)cc1,-5%,-47%,?,5.6µM*,4%
CCCCn1c(SCC(=O)NC2CCCC2)nnc1-c1ccco1,2%,-25%,-9,1%,1%
CC(C)CC1C(=O)N(Cc2cn(CCC3OCCO3)nn2)CCS(=O)(=O)N1Cc1ccc(-c2ccccc2)cc1 (stereo not given),nt,nt,-19,nt,?
CC(=O)Nc1ccc(NC(=O)CCn2cnnn2)cc1,5%,-13%,-38,21%,-4%
COc1ccccc1CN1CCOc2ccc(CN3CCC(Oc4cccnc4)CC3)cc2C1,nt,nt,nt,nt,-10%
C/C(=N\OCC(=O)NC(C)C)c1cccs1,5%,-14%,19,10%,4%
CC1=Nc2cc(C(=O)NC3CCCC3)ccc2Sc2ccc(Cl)cc21,3%,nt,-72*,nt,-25%
Cc1cccc(Nc2ncnc(N)c2[N+](=O)[O-])n1,0%,-18%,-79*,11%,-13%
Cc1cc(C(=O)CSc2nc3ccccc3[nH]2)c(C)n1CC1CCCO1 (stereo not given),-2%,-33%,-99*,1.4µM*,11µM*
CCOC(=O)c1nn(-c2ccc(F)cc2)c(C)c1C(C)=O,3%,1%,-79*,8%,-5%
O=c1cc(CN2CCN(c3ccccc3F)CC2)c2cc(O)c(-c3ccccc3)cc2o1,-13%,-52%,-30,3%,-3%
Cc1c(C(=O)NCCC2=CCCCC2)oc2ccc(S(=O)(=O)N3CCC4(CC3)OCCO4)cc12,0%,73%,-27,13µM*,18µM*
CC1(C)C(=O)OC(c2cc(Br)ccc2O)C(C)(C)C1=O (stereo not given),0%,-20%,?,13%,35µM*
CC(C1CCN(Cc2nc(C3CC3)no2)CC1)N1CCOCC1 (stereo not given),6%,-7%,17,5%,-8%
Cc1ccc(S(=O)(=O)N(C)C)cc1NC(=S)NC1CCCC(C)C1C (stereo not given),-10%,-31%,?,?,?
C#C[C@]1(O)CC[C@H]2[C@@H]3CCc4cc(OC5CCCC5)ccc4[C@H]3CC[C@@]21C,-13%,34%,116,0.63µM*,-8%
C#CCN1CCc2onc(-c3ccccc3OC)c2C1=O,nt,nt,-23,nt,-6%
COc1cccc(C2CC(c3c(F)cccc3Cl)n3nc(N)nc3N2)c1 (stereo not given),5%,0%,81,7%,-13%
COc1cc(-c2cc(C)c3cccc(OC)c3n2)cc2c1OCCN(C(=O)CC1NC(=O)c3ccccc31)C2 (stereo not given),nt,nt,nt,nt,-11%
SMILES,AmpC detergent,AmpC no deterg,HCMV inh,HCV inhibitor,FMDV inh
Cc1ccc(S(=O)(=O)N2CCCCC2)cc1NC(=O)c1ccc2c(c1)OCO2,-7%,-36%,?,-5%,0%
CC[C@]1(C(=O)OC)[C@H]2C(=O)N(C)C(=O)[C@H]2[C@H]2CN=C(SCc3ccc(C(=O)OC)cc3)N21,nt,102%,13,1%[8.37 µM],-9%
CCCCSc1nnc(-c2c[nH]c3ccccc23)n1C,-10%,-13%,?,?,26%
COc1cc(/C=C2\COC/C(=C\c3cc(OC)c(OC)c(OC)c3)C2=O)cc(OC)c1OC,-10%,102%,-98*,1µM*,3.5µM*
CN1CCN(C2=Cc3ccccc3Sc3cc(F)c(F)cc32)CC1,-6%,141%,8,11µM*,?
COC(=O)c1ccc(NC(=S)Nc2ccccc2)cc1,5%,-13%,-19,-3%,nt
CC1CCc2nn(CC(=O)Nc3c(F)cc(F)cc3Br)cc2C1 (stereo not given),?,-9%,-37,-1%,-19%
CC1CCc2nc3ccccc3c(C(=O)OCC(=O)N(C)C3CCS(=O)(=O)C3)c2C1 (stereo not given),?,-4%[11.4 µM],-13,?,-13%
COC(=O)c1cc(=O)n(Cc2ccc3c(c2)OCO3)c(=Nc2ccc(F)cc2)s1,?,-25%,26,?,13µM*
COc1ccc(-c2csc(NC(=O)c3ccccc3NS(=O)(=O)c3ccc(C)cc3)n2)cc1,-5%,-23%,-96*,5µM*,?
CC(C)Oc1cc(F)ccc1-c1cc(C(=O)NCc2cccs2)[nH]n1,nt,nt,-8,nt,3%
CCCN1CCN(CCCNC(=O)Cn2c(-c3cccs3)cc3ccccc32)CC1,5%,nt,?,nt,-11%
O=C(Cc1ccccc1)c1ccccc1C(=O)N1CCCCC1,-12%,-9%,14,3.2µM*,44%
Cc1ncsc1CCOC(=O)c1ccc(N2CCOCC2)c([N+](=O)[O-])c1,6%,49%,-61*,-4%,-1%
CSc1ccc(CSCC(=O)N2CCN(S(=O)(=O)c3ccc(C)cc3C)CC2)cc1,?,25%,-20,8.9µM*,?
C=C(C)Cn1c(=O)c2c(nc3n2CCN3c2cccc(Cl)c2C)n(C)c1=O,-9%,73%,-34,?,22µM*
Cc1cc2nc(/C=C/c3cccnc3)[nH]c2cc1C,?,-55%,-92*,-7%,50%
Cc1ccc2c(CC(=O)NNC(=O)c3ccccc3O)coc2c1,-12%,-27%,1,?,-3%
CSc1nc(N)nc(SCC(=O)C23CC4CC(CC(C4)C2)C3)c1C#N,3%,-8%,-33,10µM*,?
O=C(Cn1c(=O)nc(-c2ccccc2)c2ccccc21)NCc1ccccc1Cl,-5%,nt,92,nt,0%
CCc1c(C)nc(Nc2nc(C)c3ccc(OC)cc3n2)[nH]c1=O,-5%,-12%,19,?,nt
COc1ccc(-c2ccc([C@H]3[C@H]4C=CC[C@@H](C)[C@@H]4C(=O)N3Cc3ccccc3)c(F)c2)cc1,0%,32%,26,?,-11%
